High-throughput results (PubChem)
Shown are actives, neighbours in structure and some others; about 2.3% of the full set was active somewhere.
AmpC inh detg = qHTS Inhibitors of AmpC Beta-Lactamase (assay with detergent). AmpC hydrolysis of nitrocefin, absorbance 480 nm, 0.01% Triton. Potency, µM (titrated, usually from 114 µM), most hits filed as inhibitors. 370,000 tested, 0.041% active. AID 485294, 2010; further: nearly all actives have a fitted effect of over 25% in size
Target sequence (P00811 whole entry, looked up): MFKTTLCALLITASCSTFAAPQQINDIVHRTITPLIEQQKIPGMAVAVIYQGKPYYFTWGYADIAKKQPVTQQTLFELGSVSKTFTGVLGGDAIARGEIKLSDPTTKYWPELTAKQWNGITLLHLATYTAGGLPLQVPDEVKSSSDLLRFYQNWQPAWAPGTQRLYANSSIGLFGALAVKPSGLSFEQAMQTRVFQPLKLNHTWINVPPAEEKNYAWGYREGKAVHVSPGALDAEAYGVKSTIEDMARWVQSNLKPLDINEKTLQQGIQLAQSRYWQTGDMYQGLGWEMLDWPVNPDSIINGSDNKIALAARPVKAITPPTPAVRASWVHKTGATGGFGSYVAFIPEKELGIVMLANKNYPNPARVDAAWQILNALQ
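AmpC (5.3 nM in the dispensed reagent) in 20 mM phosphate pH 7.0 with 0.01% (detergent screen) or 0.0001% Triton X-100 was preincubated with compounds for 15 min at room temperature. Nitrocefin was then added from an 800 uM solution, and hydrolysis was followed at 480 nm.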
AMA1-RON2 inh = qHTS for Inhibitors of AMA1-RON; Towards Development of Antimalarial Drug Lead: Primary Screen; Plasmodium falciparum AMA1 (3D7) - RON2 peptide interaction; AlphaScreen AMA1-biotinylated RON2 peptide binding; Potency, µM (top dose mostly 58.2 µM), hits mostly inhibitors; 360,000 tested, 0.2% active; further: nearly all actives have a fitted effect of over 45% in size
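AMA1 (3D7) with his tag at 25 nM final met compounds first, then biotinylated RON2 peptide at 25 nM; detection used donor plus acceptor beads, 10 µg/mL apiece, read by AlphaScreen after 30 min at room temperature.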
Marburg entry inh = qHTS for inhibitors of binding or entry into cells for Marburg Virus; AID 540276, 2011; Marburg virus pseudotyped entry inhibition, cell reporter; Potency, µM (highest dose often 37.8 µM), usual class: inhibitors; 300,000 tested, 1.8% active; calls by dose curve; tested in HEK293 cells
AmpC inh no detg = qHTS Inhibitors of AmpC Beta-Lactamase (assay without detergent). Potency, µM (top dose mostly 57.1 µM), usual class: inhibitors. 330,000 tested, 0.52% active. P00811. AID 485341, 2010. AmpC nitrocefin hydrolysis, absorbance 480 nm, 0.0001% Triton; further: nearly all actives have a fitted effect of over 20% in size
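20 mM phosphate pH 7.0 + 0.01% (detergent screen) or 0.0001% Triton X-100; 5.3 nM AmpC reagent; cpd preinc 15 min RT; nitrocefin (800 uM stock) to start; A480 q20 s × 4 min; Activity was normalised to no-enzyme and no-compound control wells.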
Lassa entry inh = qHTS for Inhibitors of binding or entry into cells for Lassa Virus; Lassa virus pseudotype entry inhibition, cell reporter; Potency, µM (doses to about 37.9 µM), actives largely listed as inhibitors; 300,000 tested, 1.2% active; AID 540256, 2011; calls by dose curve; tested in HEK293 cells; further: nearly all actives have a fitted effect of over 50% in size
A number is an active result; . = inactive; ? = inconclusive; / = no result given. Unless noted, the call rests on the fitted dose curve; in most records, active means well fitted curve in the direction sought with a large enough effect; inconclusive means small, poorly fitted or top-dose-only effect, or another doubt; inactive means no such curve, though single readings can be large; an effect the other way counts as inactive or inconclusive.

SMILES	AmpC inh detg	AMA1-RON2 inh	Marburg entry inh	AmpC inh no detg	Lassa entry inh
Cc1cc(OCCOCCNC(C)C)cc(C)c1Cl	.	.	?	.	?
CC(C)(C)[S+](=O)([O-])/C(C#N)=C/NC1=NCCCC1	/	/	.	/	/
Cc1cc(/C=C2\SC(=Nc3ccccc3)NC2=O)c(C)n1-c1ccc(S(N)(=O)=O)cc1	.	.	8.9µM	.	?
COc1ccc(OC)c(C2C3=C(COC3=O)Nc3cc4c(cc32)OCO4)c1 (configuration not stated)	.	.	0.26µM	.	.
Nc1cc(-c2ccc(Cl)cc2)nn1S(=O)(=O)c1cccc2nsnc12	.	.	/	22µM	/
Cc1nnnn1/C(=C\c1ccccc1)C(=O)OCC(=O)Nc1cccc(S(=O)(=O)N(C)C)c1	.	.	/	?	/
Cc1ccc(C(=O)/C=C/Nc2ccccn2)cc1	/	.	?	/	0.631µM
CC1=C(C(=O)NCc2cccc(Cl)c2)C2(CCCCCC2)OC1=O	.	/	/	/	.
O=C(Nc1ccc(-c2nc3ccccc3[nH]2)cc1)c1ccco1	.	.	.	.	?
O=C1NC(=Nc2ccccc2)S/C1=C\C=C\c1ccco1	.	.	?	14.1µM	?
Cc1ccc([C@H]2C[C@H](O)[C@@H](n3cc(-c4ccc(F)cc4)nn3)CN2CC2CCCCC2)cc1	/	.	/	/	28.1µM
COc1ccc(S(=O)(=O)N(CC(=O)N2CCc3ccccc3C2)c2ccc(C)cc2)cc1	.	/	.	/	6.3µM
O=C1C(Cl)=C(Nc2ccccc2)C(=O)c2ccccc21	.	.	?	.	?
CC(=O)N1CCCN(C(=O)c2ccc3nc(Cc4ccccc4F)oc3c2)CC1	.	.	.	.	.
Oc1c(CN2CCCCC2)cc(COCc2ccccc2)c2cccnc12	?	.	?	.	2.24µM
CN1CCc2c(n(C[C@H](O)CN3C(=O)c4ccccc4S3(=O)=O)c3ccccc23)C1=O	/	/	.	/	/
Cc1cc(OCCCCNC(C)C)cc(C(C)C)c1	.	.	15µM	.	?
NS(=O)(=O)c1ccc(N=Nc2c(O)[nH]c3ccc(C(=O)NCCc4cnc[nH]4)cc23)cc1	/	/	/	/	5µM
COc1ccc(S(=O)(=O)N2CCCC2CNC(=O)C(=O)NCc2ccccc2Cl)cc1 (configuration not stated)	.	.	?	28.2µM	?
COc1ccc(CN(CCC#N)CCC2(c3ccccc3)CC(C)N(C)CC2C)cc1OC (configuration not stated)	.	.	12.6µM	.	.
Cc1ccc(NC(=O)Cn2c(=O)n(CC3CCCO3)c(=O)c3ccccc32)cc1 (configuration not stated)	.	/	.	/	.
COc1ccc(-c2nc(CS(=O)(=O)CC(=O)Nc3ccc(Cl)cc3)c(C)o2)cc1	.	.	.	3.98µM	/
COc1cc(OC)c(OC)cc1CN1CCN(Cc2ccc(SC)cc2)CC1	.	?	7.3µM	.	?
O=C(OCc1ccco1)c1ccc2c(c1)N(Cc1ccc([N+](=O)[O-])cc1)C(=O)c1ccccc1S2	.	/	/	/	.
CC(=O)c1cccc(NC(=O)c2noc3c2CCCC3)c1	.	/	?	/	?
SMILES	AmpC inh detg	AMA1-RON2 inh	Marburg entry inh	AmpC inh no detg	Lassa entry inh
CS(=O)(=O)N1CCCc2cc(C(=O)Nc3cccc(C(F)(F)F)c3)ccc21	.	/	.	/	?
Cc1cc(C)cc(NC(=O)C2C3C=CC4(O3)C2C(=O)N(CCCN2CCCC2)C4C(=O)NC2CCCC(C)C2C)c1 (configuration not stated)	.	.	.	.	.
CN(C)S(=O)(=O)c1cccc(NC(=S)NC(=O)c2ccco2)c1	.	.	.	.	?
CCOc1cc(/C=C2\COc3ccccc3C2=O)ccc1OCC(=O)N(C)C	.	.	?	.	?
COC(=O)C1=C(C(=O)OC)[C@@H]2Nc3ccccc3[C@@]23C[C@@H](C(=O)OC)N(C(=O)N2CCNC2=O)C3=N1	/	/	.	/	/
Cc1ccc2[nH]c(=O)c(C(c3nnnn3C3CCCC3)N3CCCc4ccccc43)cc2c1 (configuration not stated)	.	.	5.8µM	.	?
CCCc1cc(-c2[nH]ncc2-c2ccc(C(=O)OCC)o2)c(O)cc1O	.	.	?	.	.
Cc1ccccc1CN1N=C(/C=C/c2ccccc2)CCC1=O	.	.	.	.	7.94µM
CC(C)CON=C1C[C@@H](O)[C@@H](O)[C@@H]2[C@H]3C(=O)N(C4CCCCC4)C(=O)[C@@H]3CC[C@@H]12	/	/	.	/	.
C/C(=N\N1CCCCC1c1cccnc1)c1c(O)n(C2CCCCC2)c(=S)[nH]c1=O (configuration not stated)	.	.	14.6µM	.	?
FC(F)(F)c1cccc(Cn2c3[n+](c4ccc(C(F)(F)F)cc42)CCCCC3)c1	.	.	?	.	.
O=C(/C=C/c1ccco1)NC(=S)Nc1cccc(-c2nc3ccccc3s2)c1	/	.	3.5µM	/	.
Cc1ccc([C@@H]2[C@@H]3C(=O)N(c4ccccc4)C(=O)[C@@H]3[C@]3(C)C(=O)N(Cc4ccccc4)CC(=O)N23)o1	?	.	/	.	/
CC1Cc2nc(SCC(=O)N3CCN(c4ccccc4)CC3)n(C)c(=O)c2S1 (configuration not stated)	?	.	/	1.6µM	/
CO/S(=N\S(=O)(=O)c1ccc(Cl)cc1)c1ccc([N+](=O)[O-])cc1 (configuration not stated)	/	/	.	/	?
Cc1ccc(Nc2nc(N)c([N+](=O)[O-])c(N3CCC(C)CC3)n2)cc1C	.	.	14.1µM	?	.
Cc1ccc(CCNC(=O)C2CCN(S(=O)(=O)c3c(C)nn(C)c3C)CC2)cc1	?	.	/	2.5µM	/
COc1ccc(S(=O)(=O)N2CCC(C)CC2)cc1OC	?	.	/	.	/
COc1ccc(/C=C/c2nc3ccccc3n2C)cc1	.	.	?	.	0.112µM
CC(=O)NC1=C(N(C)C2CCS(=O)(=O)C2)C(=O)c2ccccc2C1=O (configuration not stated)	?	.	?	.	7.1µM
COc1cccc(CN2C(=O)c3ccccc3Sc3ccc(C(=O)NCCc4ccc(Cl)cc4)cc32)c1	.	/	.	/	.
CCOc1ccc(C(C(=O)NCC2CCCO2)N(C(=O)c2snc(C(N)=O)c2N)c2ccccc2F)cc1 (configuration not stated)	.	.	?	.	7.1µM
Cc1cc(C(C)(C)C)cc(C)c1Cn1c2[n+](c3ccc(C(F)(F)F)cc31)CCCCC2	.	.	?	.	13µM
Cc1[nH]n(-c2ccccc2)c(=O)c1C=Nc1cccc2cccnc12	.	.	8.9µM	.	?
CC(=O)Nc1ccc(N2C(C(C)=O)=NN(c3ccc(Cl)cc3)C2c2sccc2C)cc1 (configuration not stated)	.	.	21µM	.	?
O=C(COCc1cc(-c2ccc3c(c2)OCO3)on1)NCc1ccc(F)cc1	.	/	/	/	.
Clc1ccc(-n2cnnn2)cc1	.	.	.	.	.
COc1ccc(CN2CCN(Cc3ccc(C(F)(F)F)cc3)CC2)c(OC)c1	.	25µM	/	.	/
COc1ccc(-c2nc(C)ncc2N=Nc2ccccc2)cc1	.	?	.	.	.
C=CCN(C)CC/C=C1\c2ccccc2CSc2ccccc21	.	14.1µM	?	.	.
